ChEMBL document CHEMBL1961873, “Compounds: GSK PKIS; Assays: Nanosyn kinase panel” (2012)

Columns and labels:
[1] = molecular target: Rho-associated protein kinase 1 (Homo sapiens) (UniProt Q13464); settings: at 1 µM;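 also: reported values are mean percent inhibition of ROCK1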
[2] = molecular target: Rho-associated protein kinase 2 (Homo sapiens) (UniProt O75116); settings: at 0.1 µM
[3] = molecular target: Rho-associated protein kinase 2 (Homo sapiens) (UniProt O75116); settings: at 1 µM
[4] = molecular target: Ribosomal protein S6 kinase alpha-1 (Homo sapiens) (UniProt Q15418); settings: at 0.1 µM
[5] = molecular target: Ribosomal protein S6 kinase alpha-1 (Homo sapiens) (UniProt Q15418); settings: at 1 µM
[6] = molecular target: Ribosomal protein S6 kinase alpha-3 (Homo sapiens) (UniProt P51812); settings: at 0.1 µM
[7] = molecular target: Ribosomal protein S6 kinase alpha-3 (Homo sapiens) (UniProt P51812); settings: at 1 µM
[8] = molecular target: Ribosomal protein S6 kinase alpha-2 (Homo sapiens) (UniProt Q15349); settings: at 0.1 µM
[9] = molecular target: Ribosomal protein S6 kinase alpha-2 (Homo sapiens) (UniProt Q15349); settings: at 1 µM
[10] = molecular target: Ribosomal protein S6 kinase alpha-6 (Homo sapiens) (UniProt Q9UK32); settings: at 0.1 µM
[11] = molecular target: Ribosomal protein S6 kinase alpha-6 (Homo sapiens) (UniProt Q9UK32); settings: at 1 µM
[12] = molecular target: T1, Serine/threonine-protein kinase Sgk1 (Homo sapiens) (UniProt O00141); settings: at 0.1 µM
T1 sequence (whole entry): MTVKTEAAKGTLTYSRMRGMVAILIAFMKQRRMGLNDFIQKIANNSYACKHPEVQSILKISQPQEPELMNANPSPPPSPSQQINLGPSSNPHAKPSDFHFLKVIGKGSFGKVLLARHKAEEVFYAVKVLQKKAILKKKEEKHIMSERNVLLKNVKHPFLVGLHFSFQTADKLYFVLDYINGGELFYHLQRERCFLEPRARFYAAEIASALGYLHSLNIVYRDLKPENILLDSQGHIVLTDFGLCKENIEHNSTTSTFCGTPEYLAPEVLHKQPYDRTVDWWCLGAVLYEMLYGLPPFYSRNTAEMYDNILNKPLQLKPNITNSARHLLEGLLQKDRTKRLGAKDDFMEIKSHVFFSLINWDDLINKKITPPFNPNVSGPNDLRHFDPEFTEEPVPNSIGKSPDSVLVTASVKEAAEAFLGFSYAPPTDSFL

[13] = molecular target: T1, Serine/threonine-protein kinase Sgk1 (Homo sapiens); settings: at 1 µM
[14] = molecular target: T2, Serine/threonine-protein kinase Sgk2 (Homo sapiens) (UniProt Q9HBY8); settings: at 0.1 µM
T2 sequence (whole entry): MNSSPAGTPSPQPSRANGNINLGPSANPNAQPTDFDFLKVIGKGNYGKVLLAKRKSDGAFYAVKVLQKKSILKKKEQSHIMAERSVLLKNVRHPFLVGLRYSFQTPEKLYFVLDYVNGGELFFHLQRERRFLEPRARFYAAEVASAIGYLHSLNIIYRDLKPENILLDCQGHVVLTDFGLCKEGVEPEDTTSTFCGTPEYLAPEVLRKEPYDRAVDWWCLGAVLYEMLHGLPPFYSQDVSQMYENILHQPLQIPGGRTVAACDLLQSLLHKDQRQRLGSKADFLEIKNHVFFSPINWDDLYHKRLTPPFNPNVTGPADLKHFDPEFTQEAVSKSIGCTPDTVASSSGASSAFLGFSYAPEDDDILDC

[15] = molecular target: T2, Serine/threonine-protein kinase Sgk2 (Homo sapiens); settings: at 1 µM
[16] = molecular target: T3, Serine/threonine-protein kinase Sgk3 (Homo sapiens) (UniProt Q96BR1); settings: at 0.1 µM
T3 sequence (whole entry): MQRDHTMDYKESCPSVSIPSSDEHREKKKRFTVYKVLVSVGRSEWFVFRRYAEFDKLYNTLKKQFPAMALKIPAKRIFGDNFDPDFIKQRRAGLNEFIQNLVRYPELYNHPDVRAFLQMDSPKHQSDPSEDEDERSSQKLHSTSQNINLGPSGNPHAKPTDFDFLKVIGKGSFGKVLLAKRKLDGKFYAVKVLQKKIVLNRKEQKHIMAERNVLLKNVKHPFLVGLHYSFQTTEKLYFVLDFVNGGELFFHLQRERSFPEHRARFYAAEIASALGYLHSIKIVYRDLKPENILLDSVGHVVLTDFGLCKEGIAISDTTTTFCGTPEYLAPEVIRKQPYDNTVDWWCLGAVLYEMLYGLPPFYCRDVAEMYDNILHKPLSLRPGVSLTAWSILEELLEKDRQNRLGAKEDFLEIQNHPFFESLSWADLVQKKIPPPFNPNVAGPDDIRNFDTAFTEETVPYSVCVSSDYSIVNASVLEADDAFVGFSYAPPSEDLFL

[17] = molecular target: T3, Serine/threonine-protein kinase Sgk3 (Homo sapiens); settings: at 1 µM
[18] = molecular target: 5'-AMP-activated protein kinase catalytic subunit alpha-1 (Homo sapiens) (UniProt Q13131); settings: at 0.1 µM
[19] = molecular target: 5'-AMP-activated protein kinase catalytic subunit alpha-1 (Homo sapiens) (UniProt Q13131); settings: at 1 µM
[20] = molecular target: 5'-AMP-activated protein kinase catalytic subunit alpha-2 (Homo sapiens) (UniProt P54646); settings: at 0.1 µM;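 also: mean inhibition measured on the AMPK complex of alpha2, beta1 and gamma1 subunits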

Chain of Ribosomal protein S6 kinase alpha-2 (Homo sapiens) (Q15349 whole entry): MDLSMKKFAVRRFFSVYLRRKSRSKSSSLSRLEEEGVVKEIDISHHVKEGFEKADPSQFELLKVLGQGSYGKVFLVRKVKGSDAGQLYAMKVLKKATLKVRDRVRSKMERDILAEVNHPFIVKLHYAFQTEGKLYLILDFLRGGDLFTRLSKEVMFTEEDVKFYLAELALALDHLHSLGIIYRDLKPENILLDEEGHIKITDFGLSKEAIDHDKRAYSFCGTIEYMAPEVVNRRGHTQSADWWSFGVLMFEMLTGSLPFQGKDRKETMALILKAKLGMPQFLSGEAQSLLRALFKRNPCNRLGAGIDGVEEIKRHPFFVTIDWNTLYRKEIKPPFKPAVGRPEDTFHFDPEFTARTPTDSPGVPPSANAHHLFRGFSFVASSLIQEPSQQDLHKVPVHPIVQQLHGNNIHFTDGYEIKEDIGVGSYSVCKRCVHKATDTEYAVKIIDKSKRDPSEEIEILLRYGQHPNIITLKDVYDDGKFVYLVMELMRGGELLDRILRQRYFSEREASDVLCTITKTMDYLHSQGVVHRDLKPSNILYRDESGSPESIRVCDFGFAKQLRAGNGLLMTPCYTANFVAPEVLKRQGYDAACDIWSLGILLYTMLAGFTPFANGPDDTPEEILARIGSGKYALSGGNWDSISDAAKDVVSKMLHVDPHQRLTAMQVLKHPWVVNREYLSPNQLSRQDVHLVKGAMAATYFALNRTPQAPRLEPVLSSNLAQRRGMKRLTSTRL
Chain of Rho-associated protein kinase 2 (Homo sapiens) (O75116 whole entry, looked up): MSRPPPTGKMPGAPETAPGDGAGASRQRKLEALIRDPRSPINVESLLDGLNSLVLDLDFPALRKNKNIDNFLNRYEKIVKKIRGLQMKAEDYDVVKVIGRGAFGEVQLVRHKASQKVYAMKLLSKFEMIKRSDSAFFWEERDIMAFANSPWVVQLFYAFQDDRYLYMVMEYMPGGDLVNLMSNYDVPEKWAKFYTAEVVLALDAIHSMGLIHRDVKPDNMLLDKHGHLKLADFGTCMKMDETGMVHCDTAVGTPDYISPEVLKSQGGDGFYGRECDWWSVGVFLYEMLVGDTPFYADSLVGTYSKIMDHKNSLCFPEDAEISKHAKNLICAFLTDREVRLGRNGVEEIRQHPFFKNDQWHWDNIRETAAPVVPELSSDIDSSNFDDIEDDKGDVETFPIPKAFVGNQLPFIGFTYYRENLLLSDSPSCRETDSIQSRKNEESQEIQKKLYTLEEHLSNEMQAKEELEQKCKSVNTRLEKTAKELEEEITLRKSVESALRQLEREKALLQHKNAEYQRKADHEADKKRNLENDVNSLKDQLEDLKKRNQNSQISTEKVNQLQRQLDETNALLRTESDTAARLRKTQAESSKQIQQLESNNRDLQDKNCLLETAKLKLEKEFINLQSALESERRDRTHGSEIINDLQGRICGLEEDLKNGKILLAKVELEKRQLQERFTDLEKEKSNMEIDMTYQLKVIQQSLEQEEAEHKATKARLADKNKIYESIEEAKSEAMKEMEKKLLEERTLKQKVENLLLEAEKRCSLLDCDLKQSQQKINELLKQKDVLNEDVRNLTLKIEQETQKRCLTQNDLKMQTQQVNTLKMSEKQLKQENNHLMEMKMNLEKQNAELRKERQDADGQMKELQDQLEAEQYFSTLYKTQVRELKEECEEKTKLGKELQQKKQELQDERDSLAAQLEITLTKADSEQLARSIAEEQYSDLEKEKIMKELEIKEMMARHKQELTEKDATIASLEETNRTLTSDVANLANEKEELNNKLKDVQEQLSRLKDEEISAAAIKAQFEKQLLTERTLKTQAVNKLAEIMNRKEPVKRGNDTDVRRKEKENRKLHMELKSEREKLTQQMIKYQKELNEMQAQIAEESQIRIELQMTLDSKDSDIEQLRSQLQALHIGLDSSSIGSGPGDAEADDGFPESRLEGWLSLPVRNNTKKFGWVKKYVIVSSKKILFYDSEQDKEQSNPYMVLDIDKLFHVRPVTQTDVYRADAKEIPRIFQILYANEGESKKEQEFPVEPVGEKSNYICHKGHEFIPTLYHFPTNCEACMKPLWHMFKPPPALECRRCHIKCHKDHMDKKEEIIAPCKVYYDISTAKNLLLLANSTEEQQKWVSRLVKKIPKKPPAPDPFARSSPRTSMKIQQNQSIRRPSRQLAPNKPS
Chain of Ribosomal protein S6 kinase alpha-3 (Homo sapiens) (P51812 whole entry): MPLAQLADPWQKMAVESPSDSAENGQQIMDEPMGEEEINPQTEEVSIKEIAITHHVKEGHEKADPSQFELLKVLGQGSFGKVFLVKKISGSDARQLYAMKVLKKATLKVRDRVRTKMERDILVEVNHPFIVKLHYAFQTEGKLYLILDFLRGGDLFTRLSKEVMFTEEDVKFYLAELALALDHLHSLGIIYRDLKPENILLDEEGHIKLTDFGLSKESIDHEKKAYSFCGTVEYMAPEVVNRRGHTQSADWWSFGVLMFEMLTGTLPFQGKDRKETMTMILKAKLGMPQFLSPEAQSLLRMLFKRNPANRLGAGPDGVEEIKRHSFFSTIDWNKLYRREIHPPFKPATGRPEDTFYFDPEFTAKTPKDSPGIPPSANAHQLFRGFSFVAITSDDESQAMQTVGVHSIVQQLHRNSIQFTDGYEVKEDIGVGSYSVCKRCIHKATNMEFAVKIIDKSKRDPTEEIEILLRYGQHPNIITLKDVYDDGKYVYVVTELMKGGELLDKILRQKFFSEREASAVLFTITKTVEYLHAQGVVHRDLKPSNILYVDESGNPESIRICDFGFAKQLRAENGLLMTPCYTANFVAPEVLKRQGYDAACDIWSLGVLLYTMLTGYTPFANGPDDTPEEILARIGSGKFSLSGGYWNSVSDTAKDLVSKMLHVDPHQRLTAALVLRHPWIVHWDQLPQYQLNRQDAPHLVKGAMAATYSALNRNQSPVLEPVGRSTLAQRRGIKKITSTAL
Chain of Ribosomal protein S6 kinase alpha-1 (Homo sapiens) (Q15418 whole entry): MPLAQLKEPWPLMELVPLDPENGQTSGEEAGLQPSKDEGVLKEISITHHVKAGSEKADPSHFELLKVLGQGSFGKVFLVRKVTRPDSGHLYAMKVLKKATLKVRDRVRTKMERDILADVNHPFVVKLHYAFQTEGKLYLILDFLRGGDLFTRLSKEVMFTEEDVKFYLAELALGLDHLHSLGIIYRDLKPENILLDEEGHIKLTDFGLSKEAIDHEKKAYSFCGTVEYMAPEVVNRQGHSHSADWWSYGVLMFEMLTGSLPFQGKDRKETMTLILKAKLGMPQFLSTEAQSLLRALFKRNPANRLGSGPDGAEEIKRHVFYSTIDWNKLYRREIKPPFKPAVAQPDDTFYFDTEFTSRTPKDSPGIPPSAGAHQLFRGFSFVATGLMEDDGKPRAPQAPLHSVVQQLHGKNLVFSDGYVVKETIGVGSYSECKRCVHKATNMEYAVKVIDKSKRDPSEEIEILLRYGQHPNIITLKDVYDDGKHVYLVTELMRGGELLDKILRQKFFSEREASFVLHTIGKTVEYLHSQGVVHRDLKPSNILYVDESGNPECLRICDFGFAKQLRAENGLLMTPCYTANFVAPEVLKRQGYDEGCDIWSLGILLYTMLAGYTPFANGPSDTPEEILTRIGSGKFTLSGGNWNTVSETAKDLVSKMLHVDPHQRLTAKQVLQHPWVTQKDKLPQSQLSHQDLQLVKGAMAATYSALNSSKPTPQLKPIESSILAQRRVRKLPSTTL
Chain of Rho-associated protein kinase 1 (Homo sapiens) (Q13464 2-1354 limits assumed): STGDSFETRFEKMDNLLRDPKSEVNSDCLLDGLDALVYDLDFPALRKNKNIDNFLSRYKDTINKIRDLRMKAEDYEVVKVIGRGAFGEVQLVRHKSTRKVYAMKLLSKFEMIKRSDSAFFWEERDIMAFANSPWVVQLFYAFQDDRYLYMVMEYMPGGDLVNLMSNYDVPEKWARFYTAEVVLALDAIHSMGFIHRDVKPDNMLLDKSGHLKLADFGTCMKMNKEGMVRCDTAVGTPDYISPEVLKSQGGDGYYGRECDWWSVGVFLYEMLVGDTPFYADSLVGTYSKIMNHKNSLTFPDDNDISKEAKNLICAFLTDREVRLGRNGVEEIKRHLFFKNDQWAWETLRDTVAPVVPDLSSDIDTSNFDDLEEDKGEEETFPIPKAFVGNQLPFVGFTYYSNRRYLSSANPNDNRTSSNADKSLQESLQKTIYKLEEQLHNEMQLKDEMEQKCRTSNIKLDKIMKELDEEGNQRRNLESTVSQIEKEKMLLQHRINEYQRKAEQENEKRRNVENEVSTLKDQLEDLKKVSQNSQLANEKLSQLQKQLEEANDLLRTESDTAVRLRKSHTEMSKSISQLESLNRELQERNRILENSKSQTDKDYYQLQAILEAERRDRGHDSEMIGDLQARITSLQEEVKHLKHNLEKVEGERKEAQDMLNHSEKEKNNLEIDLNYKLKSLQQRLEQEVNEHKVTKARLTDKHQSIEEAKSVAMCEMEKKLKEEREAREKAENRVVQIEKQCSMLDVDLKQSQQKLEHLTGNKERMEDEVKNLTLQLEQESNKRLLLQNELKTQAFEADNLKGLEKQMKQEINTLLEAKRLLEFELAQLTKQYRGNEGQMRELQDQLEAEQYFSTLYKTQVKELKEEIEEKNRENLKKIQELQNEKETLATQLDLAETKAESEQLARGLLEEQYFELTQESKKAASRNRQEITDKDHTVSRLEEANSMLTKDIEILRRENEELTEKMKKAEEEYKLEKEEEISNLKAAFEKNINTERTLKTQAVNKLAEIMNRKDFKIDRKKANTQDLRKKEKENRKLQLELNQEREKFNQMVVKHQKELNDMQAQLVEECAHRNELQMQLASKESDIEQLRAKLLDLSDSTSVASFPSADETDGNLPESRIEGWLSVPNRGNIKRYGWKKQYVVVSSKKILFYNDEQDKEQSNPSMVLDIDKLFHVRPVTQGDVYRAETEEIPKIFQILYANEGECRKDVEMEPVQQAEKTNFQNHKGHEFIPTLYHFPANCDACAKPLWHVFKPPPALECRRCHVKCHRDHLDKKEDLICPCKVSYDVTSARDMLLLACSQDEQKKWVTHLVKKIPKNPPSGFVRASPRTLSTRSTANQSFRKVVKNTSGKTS

Row | Structure (SMILES) | inhibition [1] [%] | inhibition [2] [%] | inhibition [3] [%] | inhibition [4] [%] | inhibition [5] [%] | inhibition [6] [%] | inhibition [7] [%] | inhibition [8] [%] | inhibition [9] [%] | inhibition [10] [%] | inhibition [11] [%] | inhibition [12] [%] | inhibition [13] [%] | inhibition [14] [%] | inhibition [15] [%] | inhibition [16] [%] | inhibition [17] [%] | inhibition [18] [%] | inhibition [19] [%] | inhibition [20] [%]
1 | COc1cccc(COc2cc(-n3cnc4ccccc43)sc2C(N)=O)c1 | -0.3 | -0.06 | 0.84 | 0.37 | 0.21 | 0.89 | -1.45 | -0.15 | 1.4 | 1.09 | 2.04 | 3.04 | 0.63 | -0.02 | -0.45 | -1.95 | -0.21 | 0.92 | 2.35 | -0.66
2 | CCn1c(-c2nonc2N)nc2c(C#CC(C)(C)O)nc(O[C@@H](CN)c3ccccc3)cc21 | 51.7 | 11.5 | 59.4 | 19.1 | 71.6 | 18 | 69.5 | 15.4 | 69.9 | 4.01 | 23.4 | 4 | 34.2 | 5.31 | 3.43 | 64.9 | 94.2 | 79.2 | 88.1 | 24.6
3 | COc1cccc(-n2ncc3c(N/N=C/c4ccncc4)ncnc32)c1 | 9.67 | 4.97 | 19.4 | 3.51 | 7.17 | 1.43 | 4.26 | 2.35 | 4.92 | 2.25 | 4.33 | 6.01 | 16.1 | 4.49 | 11.9 | 5.19 | 6.6 | 2.59 | 9.15 | 2.26
4 | CCn1c(-c2nonc2N)nc2c(C#CC(C)(C)O)ncc(OCC3CCNCC3)c21 | 13.7 | 6.21 | 27.5 | 4.34 | 19.9 | 4.16 | 19 | 2.47 | 7.78 | 2.29 | 7.82 | 5.12 | 10.5 | 2.67 | 8.07 | 21.6 | 67.4 | 13.8 | 51.9 | 3.32
5 | NS(=O)(=O)c1ccc(-c2ccc3c(NC(=O)C4CC4)n[nH]c3c2)cc1 | 2.34 | 0.8 | 1.01 | 1.47 | 0.59 | 0.4 | 1.28 | 0.45 | 2.46 | 1.52 | 3.54 | 0.35 | 14.6 | -0.5 | 3.35 | -0.5 | -1.93 | 2.61 | 2.22 | -0.68
6 | Cc1cc(-c2ccco2)cc(C)c1/C=C/c1cncc(-c2nn[nH]n2)c1 | 1.58 | 0.76 | 1.41 | 0.75 | 1.35 | 0.67 | 0.7 | 1.44 | 0.92 | -0.24 | -0.53 | 2.78 | 0.73 | -0.62 | -1.7 | -0.03 | -0.92 | 0.43 | 1.33 | 0.25
7 | COc1cc(C=NNc2ncnc3c2cnn3Cc2ccccc2)ccc1O | 5.87 | -0.21 | 1.36 | 1.68 | 3.82 | 1.86 | 3.94 | -0.6 | 1.82 | -1.29 | 2.26 | -3.31 | 3.11 | -3 | -2.21 | -2.5 | -0.29 | -1.23 | -0.19 | -2.17
8 | CCn1c(-c2nonc2N)nc2c(C#CCN)ncc(OCCCN)c21 | 48.7 | 10.6 | 53.7 | 20.1 | 68.3 | 24.4 | 72.9 | 7.65 | 48.5 | 1.06 | 15.3 | 1.23 | 5.38 | -0.28 | 8.17 | 5.66 | 40.1 | 0.48 | 4.78 | 2.63
9 | NC(=O)c1sc(-n2cnc3cc(C(F)(F)F)ccc32)cc1OCc1ccccc1Br | 0.79 | 0.92 | 1.05 | 1.6 | 2.97 | 3.26 | 3.31 | 2.33 | 1.83 | 1.36 | 1.95 | 1.54 | 2.43 | 0.68 | -0.08 | -0.31 | 4.18 | 2.29 | 2.17 | 2.18
10 | CCn1c(-c2nonc2N)nc2c(C#CC(C)(C)O)ncc(OC[C@@H]3CCCN3)c21 | 12.4 | -0.51 | 10 | -0.68 | 23.3 | 3.35 | 24.9 | 2.02 | 13.3 | -0.15 | 8.09 | 1.28 | 2.09 | 3.27 | 2.29 | 12.7 | 47.4 | 6 | 39.3 | 0.91
11 | Nc1nonc1-c1nc2cnccc2n1C1CCCCC1 | 78.4 | 42.4 | 83.4 | 52.1 | 86.4 | 40.9 | 81.4 | 70 | 92.6 | 6.78 | 30.9 | 1.2 | 13.2 | 5.9 | 40.5 | 7.01 | 41.7 | 0.66 | 5.36 | -0.2
12 | COc1cc2c(cc1Nc1nc(Nc3ccsc3C(N)=O)c3cc[nH]c3n1)N(C(=O)CN(C)C)CCC2 | 26.1 | 3.13 | 23.2 | 7.13 | 34.8 | -6.28 | -1.3 | 0.29 | 7.85 | 0.38 | 16.4 | 3.82 | 2.11 | 2.89 | 2.84 | -0.08 | -0.04 | 1.03 | -0.4 | 0.93
13 | Fc1ccc(-c2ncn(C3CCNCC3)c2-c2ccnc(Oc3ccccc3)n2)cc1 | 1.62 | -0.24 | 0.28 | -0.66 | -0.32 | -1.31 | -1.67 | 1.35 | 0.51 | -0.22 | -1.23 | 0.46 | 0.24 | 0.49 | 2.09 | 0.78 | 2.18 | 2.1 | 0.47 | 2.07
14 | NS(=O)(=O)c1ccc(N/C=C2\C(=O)Nc3ccc4ncsc4c32)cc1 | 33 | 12 | 47.5 | 4.22 | 31.3 | 6.13 | 36 | 16.5 | 66.1 | 12.6 | 59.9 | 9.85 | 47.5 | 4.72 | 18.4 | 3.8 | 10.2 | 21.1 | 59.9 | 14.4
